# Source: PubChem BioAssay (several laboratories)
# Compounds with a hit are over-represented: about 9.7% of the library has one in this group of screens.
# WNV protease inh – inhibitors of West Nile virus NS2B-NS3 protease | P06935 | WNV NS2B-NS3 protease, fluorogenic substrate Ex360/Em465; stronger effect = lower value | z-score (concentration not given with the values) | hit rate 0.18% among 65,000; in the data active = z-score below about -3
# BAP1 inh – human BAP1 deubiquitinase inhibition; recombinant BAP1, Ub-AMC hydrolysis fluorescence kinetic; stronger effect = lower value; calls only at 20 µM; hit rate 0.48% among 72,000; AID 436;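 active = activity remaining at or below 50% of control, provided the compound also passes the data quality filters; inactive = the rest, including low values that fail the filters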;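 also: 100% = DMSO wells rate and 0% = substrate alone blank rate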
# M1 ag – agonists of M1 muscarinic receptor | CHO-M1 cells, Fluo-4 calcium fluorescence, agonist mode; stronger effect = higher value | B-score at 10 µM | hit rate 3% among 64,000 | AID 626;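 active = fluorescence rise, raw or as B-score row- and column-corrected plate score, outside the 99.7% band of its plate's samples, either direction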
# Autofluor 339 – intrinsic fluorescence of library compounds, ex339/em460 – biochemical, MLSMR library, data from DPM-DC assay, artefact control, profiling panel. compound autofluorescence, ex339/em460 nm, NADH buffer; stronger effect = higher value; 1 = no-compound wells, NADH background. fluorescence fold increase at 10 µM. hit rate 5.5% among 65,000. AID 709;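 active = at 10 µM, mean starting fluorescence two-fold or more over control wells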;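 also: signal is the first read of a kinetic run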
# Abs 340nm – compound absorbs light at 340 nm; compound absorbance at 340 nm, fold over control; fold change at 10 µM; 65,000 tested, under 10 active;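 active = at 10 µM dose, initial 340 nm absorbance at least 2 fold that of control wells; inactive = change under 2 fold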;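 also: initial absorbance extrapolated from kinetic A340 decline of NADH oxidation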
# M1 antag – M1 muscarinic receptor (rat) antagonism; P08482; CHO-M1 cells, Fluo-4 calcium, ACh EC80 antagonist mode; stronger effect = lower value; B-score at 10 µM; hit rate 3.4% among 64,000;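 active = calcium fluorescence response, raw or row-and-column corrected B-score, differing from the plate sample mean either way at a set confidence level, mostly lower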
# * hit, by the source's call; i = inactive; · = no result shown.
SMILES,WNV protease inh,BAP1 inh,M1 ag,Autofluor 339,Abs 340nm,M1 antag
OC1(c2cccc(C(F)(F)F)c2)CCN(c2ncnc3c2[nH]c2ccccc23)CC1,0.22,i,2.7,1.58,1.08,-1.75
COc1ccc2nc(NC(=O)C3CCCCC3)sc2c1,·,i,·,·,·,·
COC(=O)c1nc(-c2ccccc2)oc1N(C)C,0.87,i,-1.56,3.83*,1.1,1.53
C(=Nc1c(-c2ccccc2)nc2n1CCS2)c1ccccc1,·,i,·,·,·,·
COC(=O)c1c(N)n(-c2ccc(N3CCOCC3)cc2)c2nc3ccccc3nc12,-1,i,-0.445,1.02,1.07,-0.326
CC(C)Oc1ccc(-c2nn(-c3ccccc3)cc2/C=c2\sc3ncnn3c2=O)cc1,0.77,i,32.9*,3.02*,1.01,-0.799
CCc1nc2ccccc2n(CCOCCn2c(=O)c(CC)nc3ccccc32)c1=O,0.47,i,-0.264,1.3,1.04,0.0158
Cc1oc2c(CN3CCCC3)c(O)ccc2c(=O)c1-c1ccc(Cl)cc1,1.23,·,-0.86,3.88*,1.13,0.512
O=c1c2c(nc3c(-c4cccc5ccccc45)c[nH]n13)CCC2,0.92,i,-0.045,3.62*,1.11,0.787
Nc1ccc[n+](Cc2ccccn2)c1,1.09,·,-0.324,2.09*,1.06,-0.467
CCCOC(=O)c1cccc(NC(=O)COc2c(C)cccc2C)c1,·,i,·,·,·,·
COCCNC(=O)c1ccccc1NC(=O)COc1ccccc1,-0.39,i,-1.08,1.09,1.05,2.09*
CCOc1ccc(CC(=O)N2CCN(c3ccc(N4CCOCC4)nn3)CC2)cc1OCC,1.49,i,0.132,2.13*,1.04,-1.14
COC(=O)c1[nH]c2cc(OC)ccc2c1N,1.41,·,-0.616,3.77*,1.09,-0.332
Cn1c(SCC(=O)NCc2ccco2)nnc1-c1cccs1,-0.72,i,0.0242,1.13,1.05,2.25*
CCCCn1c(SCC(=O)NCc2ccco2)nc2ccc(N3CCOCC3)cc2c1=O,-0.16,i,0.324,3.77*,1.06,-0.427
COC(=O)c1cc2c([nH]c3ccccc32)c(C)n1,1,·,0.102,4.84*,1.04,-0.245
CCCCOc1ccc(C(O)(CCC)CCN2CCOCC2)cc1 (stereo not given),-0.45,i,0.0151,1.11,1.03,-1.63
CCOc1ccc2[nH]c(=O)c(=O)[nH]c2c1,-0.58,i,-1.1,2.17*,1.07,-0.102
O=C(Nc1ccc2oc(-c3ccccc3Cl)nc2c1)c1ccc([N+](=O)[O-])cc1,·,i,·,·,·,·
C=CCn1c(N)c(C(=O)OC(C)CC)c2nc3ccccc3nc21 (stereo not given),2.44,·,0.566,2.12*,1.09,0.386
C/C(=C\C(=O)c1ccc(C)o1)Nc1ccc(C(=O)O)cc1C,-0.08,i,0.0653,1.09,1.1,3.04*
Cc1ccc(C2C=C(c3ccccc3OC(F)F)Nc3ncnn32)cc1 (stereo not given),-0.95,i,-0.272,2.06*,1.02,-1.58
COc1ccc(C2C=C(Nc3ccc(C)cc3)C(=O)N2c2ccc(C)cc2)c(OC)c1 (stereo not given),·,i,·,·,·,·
Cc1csc2nc(CNC(=O)C3CC=CCC3C(=O)O)cn12 (stereo not given),-4.32*,i,0.974,1.36,1.02,-0.204
SMILES,WNV protease inh,BAP1 inh,M1 ag,Autofluor 339,Abs 340nm,M1 antag
O=C(Nc1ccc(Cl)cc1)N1CCC(c2nc(-c3cccs3)no2)CC1,-2.17,i,-2.47*,1.11,1.01,0.00768
CCC(C(=O)NC1CCCC1)N(Cc1ccc2c(c1)OCO2)C(=O)c1snc(C(N)=O)c1N (stereo not given),-0.9,i,1.51,1.48,1.01,1.07
CCOC(=O)C1CCCN(CC(=O)Nc2c(C(=O)OC)[nH]c3ccc(Cl)cc23)C1 (stereo not given),-0.22,i,-0.427,1.61,1.06,0.0339
COC(=O)c1c(N)n(-c2ccc(NC(C)=O)cc2)c2nc3ccccc3nc12,1.35,i,0.841,3.82*,1.13,-0.405
CC(=O)Oc1cc2oc(=O)c3c(c2cc1Cl)CCC3,3.19,·,-1.4,4.92*,1.01,-0.569
CCNc1ccc2c(Cl)cc(=O)oc2c1,-0.26,i,-0.0603,2.94*,1.02,-0.604
Brc1ccc(-c2nnc3n2CCC3)cc1,·,i,·,·,·,·
O=C(NCCc1ccccc1)c1c(O)c2cccc3c2n(c1=O)CC3,-0.46,i,-0.589,1.33,1,-0.046
